Experimental data as given in PubChem BioAssay (NCI).
This is part of a sample that, as a whole, favours compounds with a hit. Of some 83,000 tested, about 20% had one in any assay.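 Plates (96-well) were seeded with cells, treated with compound at one concentration, and incubated for 48 hours before percent growth was determined.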 A number with no mark means an inactive call. The source made the active and inactive calls.

Each compound was assayed on SK-MEL-5 melanoma (assay: NCI-60 one-dose screen, 48 h (100 = growth as untreated, 0 = no growth, -100 = all killed)). Settings: 10 µM unless noted.
Protocol: Growth inhibition of the SK-MEL-5 human tumor cell line is measured as a screen for anti-cancer activity. Cells are grown in 96 well plates and exposed to the test compound for 48 hours. Compounds are tested at a single concentration, which is 10^-5 M for most compounds. The reported endpoint is percent growth (GI% or GIPRCNT), where numbers from 0 - 100% represent growth inhibition, and numbers from -100% - 0 represent cell death. For example, a value of 40 represents 60% growth inhibition. A value of 0 means no net growth occurred over the course of the experiment. A value of -40 indicates 40% of cells at the beginning of the experiment died by the end of the experiment. A value of -100 means all cells are dead at the end of the experiment.
NCI-60 Human Tumor Cell Lines Screen was performed using the standard one-dose NCI protocol, which is described in more detail at https://dtp.cancer.gov/discovery_development/nci-60/default.htm.
Compounds with GIPRCNT values below 10 were considered active. Activity score was based on GIPRCNT using the following formula: […]
Score is 0 for GIPRCNT values of 100 or above, 50 for GIPRCNT values of 0, and 100 for GIPRCNT values of -100.
`O=C(Cn1cc(CN2C(=O)c3ccccc3S2(=O)=O)nn1)Nc1nc2ccccc2s1` was tested, and the growth was 104%. With `Nc1nc2c([nH]1)c1[nH]c3ccccc3c1c1[nH]c3ccccc3c21` the growth was 58.7%. In the case of `CN(C)c1ccc(Nc2cc(-c3cccc(OC(F)(F)F)c3)nc3ccc(N4CCCC4)cc23)cc1`, the growth is reported as 96.3%. `Cc1nc2c(=O)[nH]c(SCC(=O)Nc3cccc(F)c3)nc2[nH]c1=O` was tested, and the growth was 102%. `CCC(C)N(c1ccc(Cl)cc1)c1nc(-c2ccc(Br)cc2)cs1` (stereo not given) showed a growth of 104%. In the case of `O=C(CSc1nc2ccc([N+](=O)[O-])cc2[nH]1)Nc1cccc(C(F)(F)F)c1`, the growth is reported as -1.54% (active). `O=C1/C(=C/c2cccs2)SC(=S)N1CCCN1CCOCC1` was tested, and the growth was 95.3%. `CCO/C=N/C1=C(C#N)C(c2ccc(OC)cc2)c2sc3c(F)cccc3c2O1` (stereo not given) was tested, and the growth was -22.9% (active). For `CCOC(=O)Cn1c(O)c(N=Nc2ccc(S(N)(=O)=O)cc2)c2cc(Br)ccc21`, the growth was 88.3%. `Cc1nc2sc(C(=O)Nc3ccccc3)c(N)c2cc1C(=O)c1ccccc1` showed a growth of 31.9%. For `C/C(=C(/c1ccc(Cl)cc1)c1ccc(OCCN2CCCC2)cc1)c1ccc(Cl)cc1`, the growth was 82.4%. `Fc1ccc(-c2nn(-c3ccccc3)cc2-c2nc3ccccc3o2)cc1` showed a growth of 57.9%. In the case of `Cn1c(=O)c2[nH]c(N/N=C/c3ccccc3Br)nc2n(C)c1=O`, the growth is reported as 103%. Work on `COc1cc(-c2nc(SCCC(C)C)nc(Nc3ccccc3Cl)c2C#N)cc(OC)c1OC` yielded a growth of 89.2%. For `N#Cc1nc(-c2ccccc2)oc1S(=O)(=O)N1CCOCC1`, the growth was 91.6%. In the case of `O=C(CI)NC1Oc2ccccc2-c2oc(=O)c(-c3ccccc3)cc21` (stereo not given), the growth is reported as 85.5%. With `CCC(=C(c1ccc(OCCN2CCCC2)cc1)c1ccc(OCCN2CCCC2)cc1)c1ccc(Cl)cc1` the growth was -83.4% (active). For `CC(C)(C)[Si](C)(C)O[C@H]1C(=O)C=CN2CC=C[C@@H]12`, the growth was 106% [100 µM]. `N#Cc1c(N)nnn1Cc1cc(=O)oc2c1ccc1ccccc12` was tested, and the growth was 97.6%. In the case of `COc1ccc2[nH]cc(-c3nc(-c4c[nH]c5ccncc45)cs3)c2c1`, the growth is reported as 43.3%. Compound `Nc1nc(=S)c2ncn(C3OC(COP(=O)(O)O)C(O)C3O)c2[nH]1` (stereo not given) has a growth of 69.5%. In the case of `COc1ccc(-c2cc(-c3ccc(Cl)cc3)c(C#N)c(=O)n2CCCCC(=O)Nc2ccccc2N)cc1`, the growth is reported as -39.1% (active). `Oc1c(Cl)cc(Cl)c2ccc(Cn3cc(-c4ccc(C(F)(F)F)cc4)nn3)nc12` was tested, and the growth was 98.8%. `O=C(O)CCCN1C(=O)/C(=C/C(Cl)=C/c2ccccc2)SC1=S` showed a growth of 38.4%. `COc1cccc(CNc2ncnc3c2ncn3C2OC(CO)C(O)C2O)c1O` (stereo not given) was tested, and the growth was 14.4%. With `COC(=O)c1ccc2c(c1)C(=O)c1c-2n(CCCN)c(=O)c2cc([N+](=O)[O-])ccc12` the growth was -100% (active). For `Cc1cc2c([nH]1)CSc1cc(S(=O)(=O)c3ccccc3)c(=O)[nH]c1-2`, the growth was -36.7% [100 µM] (active). Compound `C#Cc1cccc(Nc2ncnc3ccc(-c4cnc(N)nc4)cc23)c1` has a growth of 32.7%. Work on `N#Cc1c(-c2ccc(Cl)cc2)nc(NN=Cc2cccc(O)c2)nc1N1CCOCC1` yielded a growth of 76.5%. `CC1=C(Nc2ccc(N3CCN(C)CC3)cc2)C(=O)c2cncnc2C1=O` gave a growth of 81.5%. For `N#C/C(=C\c1ccc(-c2ccc(Cl)cc2)o1)C(=O)Nc1ncc(Cc2ccc(Cl)cc2)s1`, the growth was 94.7%. With `COc1cc(OC)c2sc(-c3ccc(-n4cncc4-c4ccc(OC)c(OC)c4)cc3)nc2c1` the growth was 22.5%. `C=C1C(=O)O[C@H]2[C@H]1CC/C(COC(=O)NCc1cc[nH]c1)=C\CC[C@@]1(C)O[C@@H]21` gave a growth of 91.2%. `O=C1/C(=C/c2ccc(F)cc2)COc2ccc(O)cc21` gave a growth of 98.5%. For `CCCC(=O)NC(c1ccc2c(c1)OCO2)c1ccc2cccnc2c1O` (stereo not given), the growth was -12.4% (active). With `COc1ccc(N2CCC(=O)NC2=S)cc1` the growth was 99.2%. In the case of `COc1ccc2c(O)c(/C=C3\N=Nc4ncccc43)oc2c1C[C@H]1CCNC[C@H]1F`, the growth is reported as -30.1% (active). Work on `COc1cc(-c2cc(-c3cccs3)c(C#N)c(N3CCOCC3)n2)cc(OC)c1OC` yielded a growth of 45.7%. `CC1(c2ccccc2O)NN=C(/N=C/c2cccc([N+](=O)[O-])c2)N1C(Cc1c[nH]c2ccccc12)C(=O)O` (stereo not given) showed a growth of 93%. `CCN(CC)CCNC(=O)c1cn2ncnc(Oc3ccc(NC(=O)Nc4ccc(Cl)c(C(F)(F)F)c4)c(F)c3)c2c1C` was tested, and the growth was -20.3% (active).
